# Experimental data as given in the supplement of paper PMC3334620.
# Over roughly 33,000 sequences, “E-score (-0.5 to 0.5)” has its median near -0.012; the highest 2% begin near 0.27. For the sample, the highest values were picked, then their nearest neighbours and some sequences at random.
# Target: T1, Vhr1 (UniProt P40522)
# T1 sequence: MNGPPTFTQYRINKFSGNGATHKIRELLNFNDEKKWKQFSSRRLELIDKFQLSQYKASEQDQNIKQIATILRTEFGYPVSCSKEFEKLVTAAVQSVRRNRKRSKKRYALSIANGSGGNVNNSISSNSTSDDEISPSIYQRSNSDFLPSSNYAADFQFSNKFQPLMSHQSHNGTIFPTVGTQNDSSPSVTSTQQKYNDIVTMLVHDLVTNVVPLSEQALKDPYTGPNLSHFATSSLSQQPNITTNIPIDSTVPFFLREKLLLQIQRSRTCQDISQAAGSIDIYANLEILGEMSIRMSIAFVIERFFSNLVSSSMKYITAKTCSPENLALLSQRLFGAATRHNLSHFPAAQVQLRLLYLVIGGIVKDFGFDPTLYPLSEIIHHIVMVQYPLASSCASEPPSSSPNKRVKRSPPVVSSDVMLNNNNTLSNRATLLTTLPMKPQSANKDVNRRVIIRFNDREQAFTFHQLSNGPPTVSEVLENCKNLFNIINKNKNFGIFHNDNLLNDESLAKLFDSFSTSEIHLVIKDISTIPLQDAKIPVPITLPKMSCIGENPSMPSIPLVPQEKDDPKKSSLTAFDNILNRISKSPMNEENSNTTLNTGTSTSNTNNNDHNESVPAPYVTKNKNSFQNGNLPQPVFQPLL
# Assay: PBM E-score (8-mer binding enrichment) (E-score (-0.5 to 0.5)); higher = stronger / more preferred TF binding
# Details: protein concentration: 200 nM; construct: GST-full length
# Procedure, shortened: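 Masliner-normalised scans of fluorescent anti-GST signal were the basis for scoring. That signal came from GST-tagged yeast transcription factors applied at about 100-200 nM to double-stranded universal all-10-mer Agilent arrays on fresh or once-stripped slides. Each ungapped eight-base word, pooled with its reverse complement, received an E-score from the Universal PBM Analysis Suite.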
row,Sequence,PBM E-score
1,CAGATTAG,-0.0795
2,CACCGCCA,0.242
3,ATGCAGTC,0.184
4,ACATAGTC,0.272
5,CTCACATA,0.186
6,AACAGACT,0.0598
7,CAGATTCG,0.069
8,GACCAGAC,-0.141
9,GATGATCA,0.285
10,CAACTCAG,0.0745
11,TACCGTCA,-0.0775
12,CACACTCG,0.224
13,AGATGACC,-0.0573
14,GGTCTGAC,0.226
15,CCTCACAG,0.0151
16,CGATTCAG,0.12
17,GATCCATC,0.194
18,CGAGTCGC,0.34
19,AACTAAAT,-0.0313
20,AGTCAACG,0.278
21,CTGACTTA,0.187
22,ACCGCGGT,0.0486
23,CCGACTGA,-0.0635
24,AATGCGCG,0.193
25,AGGAGGGC,-0.11

row,Sequence,PBM E-score
1,ACTGACCA,-0.0638
2,CCAGTCAG,0.0854
3,CCCGCCGC,0.36
4,GACGTTAC,-0.062
5,CATTCGCG,0.279
6,ATGACTTC,0.341
7,CTTAGTCC,0.0119
8,ACAGTATC,-0.14
9,GTCATGAC,0.31
10,CATACTGA,0.123
11,GTGAATCA,0.394
12,AGCCCGAC,0.0296
13,AGTCGCCC,0.346
14,AATCTAGA,-0.14
15,CCCCGCGG,0.0864
16,ACACACAA,0.226
17,GAGTCTGC,-0.0315
18,ATAGTCTG,-0.0734
19,AAGATTCG,0.0242
20,AAGAGGGT,-0.255
21,CAAGGGCA,-0.168
22,CTACCTCC,0.241
23,CTGAGTGC,0.0204
24,GCCTTATA,-0.0741
25,CAGTCGTA,0.132

row,Sequence,PBM E-score
1,GGTCACTA,-0.0218
2,CAGGGTCA,0.00801
3,ACTATAGC,0.00988
4,AGAAAATG,-0.163
5,CCAGACGC,-0.029
6,AGCAATAA,-0.0386
7,CACAATGG,0.176
8,CTCGACTC,0.19
9,CCTGAGGC,-0.096
10,CCAAGCAC,0.112
11,AGATATAT,0.131
12,AACAGCTC,0.0178
13,CTGGACCC,-0.213
14,GCCGTCTA,0.00852
15,ATACATAG,0.108
16,ACTGACTA,0.295
17,CTACTTCC,-0.0528
18,CCATGCGA,0.0318
19,CATGAGGC,-0.159
20,ACTCACCA,0.378
21,ACATGACA,0.206
22,CCCGCCCC,0.329
23,CAGACTAC,0.136
24,CGAGACTC,0.309
25,AGAGTCGA,0.157

row,Sequence,PBM E-score
1,ACCACCCC,0.112
2,CATAGAAA,0.102
3,CGAGTTCC,0.0292
4,AATCCATT,0.113
5,AAATCACA,0.0215
6,AGTCGCGA,0.305
7,ATGAAGCG,-0.136
8,CGACTCTA,0.225
9,ACCAACCA,0.163
10,ATTGAGTC,0.387
11,GCTAGAAA,-0.0866
12,ACCTCCAT,0.0255
13,AGTCGCTA,0.174
14,AGTCGACC,-0.0312
15,ATTGCTTG,-0.00443
16,AGGGCTCA,0.0814
17,GACTACCC,0.254
18,CGCACCAA,0.143
19,GGACTAAA,-0.248
20,CTGATGGC,0.0804
21,GAGGTTAC,0.0302
22,ATATATAC,0.285
23,CATTCAGC,-0.161
24,TAGTCAGA,0.258
25,TTAGTCAA,0.168

row,Sequence,PBM E-score
1,AGTGATTC,0.285
2,ACTCGGAT,0.186
3,CATTAGGA,-0.0276
4,AATCAATC,0.186
5,CACGACTG,0.178
6,GCTCATCA,0.109
7,CAAGTCAC,0.284
8,CAGTCAAC,0.216
9,CAAAATCC,0.096
10,ATGTGTCC,0.157
11,CATGGTAA,-0.0174
12,CATACATA,0.238
13,AAGAAACA,-0.161
14,GGTCGCGA,0.194
15,GATCATCC,0.141
16,CAGGGGCG,0.301
17,CTCCAATC,0.0374
18,ACTGACTG,0.0572
19,ACTCACAC,0.39
20,ACAGTATA,0.11
21,ATCCTCCC,-0.107
22,CATGACGA,0.22
23,CACCCGCG,0.218
24,GATGACCA,0.13
25,TGCAGCAA,0.114

row,Sequence,PBM E-score
1,AGAGCCTC,-0.228
2,AGTTTATG,-0.0791
3,CAACATGA,0.3
4,TCAAGTCA,0.111
5,CCCCACCG,0.188
6,GATTCAGC,0.149
7,GACCCACC,0.224
8,AGGCCCGG,-0.234
9,CGGGAGTA,0.00502
10,CTTCATGA,0.145
11,GTCACTCA,0.325
12,CTCATGAC,0.326
13,ACAGTTAA,0.0518
14,GAGTCGAC,0.294
15,TATACTGA,0.309
16,GCATGCGA,0.159
17,GGGATTCA,0.134
18,CCTGACGA,0.0859
19,AGACCTCT,-0.143
20,ATGTGTCG,0.29
21,CCCCGCCC,0.258
22,CGCTTAAC,-0.225
23,CGGCTACA,0.153
24,ATGGAGTA,0.185
25,CCTCGGAG,0.00615

row,Sequence,PBM E-score
1,AAGACTAC,0.122
2,CGCTGCCA,-0.0656
3,CCGGACTC,0.303
4,CGGATTGA,0.132
5,GGATAACC,-0.112
6,GGCAGTCA,0.345
7,CACTCACA,0.264
8,CAAGAATC,0.179
9,CTCGAGTC,0.235
10,AGCCATGG,0.281
11,ACGATAAT,0.0207
12,CTCTCAAC,0.00283
13,TAGCGCAA,-0.0984
14,AAAGACGC,-0.154
15,GATTCCGA,0.287
16,GATAATCC,-0.112
17,AACCACCT,0.0827
18,AACAGCCG,-0.0956
19,AGTCAGTA,0.323
20,GATCATAC,0.114
21,CTTCGACA,-0.0949
22,ACGCCTTG,-0.0936
